Data on 93 compounds can be found in PubChem BioAssay AID588475 (Sanford-Burnham Center for Chemical Genomics, 2011).

Where “and” joins values, the source holds several entries; their conditions need not be identical. Equal entries are not always repeated. In all, about 350,000 compounds went through this assay and about 2,100 (0.6%) were called active.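 The calls were made as follows: active = inhibition of the ligand-induced calcium signal above about 50% at the single tested concentration (limit read from the data); inactive = the rest.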 For the sample, actives were picked, then their nearest neighbours and some compounds at random. More than one record can exist for a structure, and the calls need not agree.

A short description of this assay: antagonists of CRF-BP/CRF-R2 complex, primary screen, cell-based, HEK293, calcium dye fluorescence, uHTS (AID 588475). As to conditions: CRF-induced calcium fluorescence, at 11.8 µM, stronger effect = higher value.
As for `O=C(c1ccc(-n2cnnn2)cc1)N1CCN(C(c2ccccc2)c2ccccc2)CC1`, the inhibition was 14.7% (inactive).
In the case of `Cc1nn2c3ccccc3nc2n(C)c1=O`, the inhibition was 83.2% (active).
For the compound `CCOC(=O)c1cc2occc2n1CC(=O)NC1CCC(C)CC1` (stereo not drawn), the inhibition is 4.37% (inactive).
As to `CCCC(O)(CCC)C(=O)NN(C(=O)CCl)c1cccc(C)c1`, the inhibition is 4.46% (inactive).
The value for `CCOc1ccc(NC(=O)CCC(=O)NNC(=O)NC2CCCCC2)cc1` was 9.93% (inactive); that for `CC1CC(C)CN(C(=O)C2CC(=O)N(c3ccc(F)cc3)C2)C1` (stereo not drawn) was -0.72% (inactive).
`CCc1nc2ccccc2n(CCOCCOCCn2c(=O)c(CC)nc3ccccc32)c1=O`: the inhibition is -9.64% (inactive).
Take `CCn1c(SCC(=O)NC2CC2)nnc1-c1ccccc1OC`: the inhibition is 18.7% (inactive).
For the compound `O=C(O)CC(SCC(=O)Nc1ccc(Br)cc1)C(=O)O` (stereo not drawn), the inhibition is 57.3% (active).
Consider `CC(CO)(CO)NC(=O)c1ccc(=O)[nH]n1`, for which the inhibition is 2.66% (inactive).
The value for `CC(Nc1ccc([N+](=O)[O-])cc1[N+](=O)[O-])c1ccccc1` (stereo not drawn) was 61.4% (active); that for `Cc1cc(C)cc(C(=O)NC(CC(N)=O)c2ccc(N3CCC(N4CCCCC4)CC3)c([N+](=O)[O-])c2)c1` (stereo not drawn) was 14.9% (inactive).
Regarding `COC(=O)c1nc2n(n1)C(c1ccc([N+](=O)[O-])cc1)C(C(=O)Nc1ccc(Cl)cc1)=C(C)N2` (stereo not drawn), the inhibition was 56.3% (active).
Take `CSc1nnc(-c2ccc(C(F)(F)F)cn2)o1`: the inhibition is 4.97% (inactive).
As for `CN(C)CCN(C(=O)CN1C(=O)c2ccccc2C1=O)c1nc2cc3c(cc2s1)OCCO3`, the figure is 85.2% (active).
`O=C(Nc1ccc(Br)cc1)c1cc(S(=O)(=O)Nc2ccccn2)ccc1Cl`: the inhibition is -2.82% (inactive).
`COc1ccc(Cn2c(O)c(/C=C3/C=CC=N3)c(=O)[nH]c2=O)cc1`: the inhibition is 0.93% (inactive).
For the compound `COc1ccc([N+](=O)[O-])cc1N(CC(O)Cn1nnc2ccccc21)S(=O)(=O)c1ccc(C)cc1` (stereo not drawn), the inhibition is 67.3% (active).
The value for `COc1ccc(NC(=O)CSc2nnnn2-c2cccc(OC)c2)cc1` was 8.16% (inactive).
For the compound `CCCN(CC(=O)Nc1ccccc1C)C(=O)c1ccc2[nH]c3c(c2c1)CC(C)CC3` (stereo not drawn), the inhibition was -10.4% (inactive).
For `Cc1nc(C)c(C(=O)N(c2ccc(C)c(C)c2)C(C(=O)NCc2ccco2)c2ccccc2)s1` (stereo not drawn), the inhibition was -3.65% (inactive).
Take `CN(C)c1ccc(/C=C2\NC(=S)N(Cc3ccccc3)C2=O)cc1`: the inhibition was -149% (inactive).
As for `Cc1ccc(SC(CC(=O)c2ccc(C(C)(C)C)cc2)C(=O)O)cc1` (stereo not drawn), the figure is -15.1% (inactive); as for `O=C(C1CC(=O)N(c2ccc(Br)cc2)C1)N1CCCC1` (stereo not drawn), 76.7% (active); as for `CS(=O)(=O)C1=NN2C(=N)/C(=C\c3ccc(OCCOc4ccccc4)cc3)C(=O)N=C2S1`, 26.8% (inactive).
In the case of `Cc1cc2c(cc1C)NC(c1ccccn1)C1=C(CC(C)(C)CC1=O)N2` (stereo not drawn), the inhibition was 7.43% (inactive).
Turning to `COc1cccc(-n2c(SCC(=O)NC3CCS(=O)(=O)C3)nc3ccccc3c2=O)c1` (stereo not drawn), the inhibition is 3.38% (inactive).
As for `CCOC(=O)/C(C#N)=C\c1c(C)cc(C)c(COC(C)=O)c1C`, the figure is 3.93% (inactive); as for `COc1ccc(CCNC(=O)COC(=O)c2ncc(Cl)c(Cl)c2Cl)cc1OC`, -0.24% (inactive).
`COc1ccccc1NC(=O)CC(NCCN(C)C)C(=O)O` (stereo not drawn): the inhibition is 3.95% (inactive).
On to `COc1ccc(CC(=O)OC(C)C(=O)Nc2ccc(S(N)(=O)=O)cc2)cc1` (stereo not drawn), for which the inhibition is -1.19% (inactive).
Consider `O=[N+]([O-])c1cc(Br)c(O)c(/C=N/Nc2nc3ccccc3s2)c1`, for which the inhibition is 67.2% (active).
As to `COc1cc(C2C(C(=O)Nc3ccc(F)cc3)=C(C)Nc3nc(CCCO)nn32)cc(OC)c1OC` (stereo not drawn), the inhibition is 5.65% (inactive).
On to `Nc1ncnc2c1ncn2[C@@H]1O[C@H](CNS(=O)(=O)c2ccc(-c3ccno3)s2)[C@@H](O)[C@H]1O`, for which the inhibition was 3.06% (inactive).
Consider `CC(C)c1cc(C(=O)N(C)C2CCCN(Cc3ccccc3F)C2)n(C)n1` (stereo not drawn), for which the inhibition was -12.1% (inactive).
Turning to `O=C(NNC(=O)c1ccccc1O)c1ccccc1O`, the inhibition was 24.2% (inactive).
As to `CCn1cc(/C=C(\NC(=O)c2cc(OC)c(OC)c(OC)c2)C(=O)N2CCN(C)CC2)c2ccccc21`, the inhibition is -8.31% (inactive).
Regarding `COC(=O)C(NC(=O)c1ccc(OC)cc1)(Nc1ncc(S(=O)(=O)c2ccc([N+](=O)[O-])cc2)s1)C(F)(F)F` (stereo not drawn), the inhibition is 72.6% (active).
The value for `Cc1ccccc1-n1c(SCC(=O)Nc2cccc3ccccc23)nc(O)cc1=O` was -4.41% (inactive).
Consider `Cc1ccc(/C=N/NC(=S)NC2CCCCC2)o1`, for which the inhibition was -28.4% (inactive).
`Cc1ccc(C(=O)N/C(=C\c2cn(C)c3ccccc23)C(=O)N2CCN(C)CC2)cc1`: the inhibition was 1.64% (inactive).
For the compound `COCCCNC(=O)C1CCC(CNS(=O)(=O)c2ccc(OC)cc2)CC1` (stereo not drawn), the inhibition was 5.65% (inactive).
The value for `COc1cccc(OC)c1C(=O)N1CCN(Cc2ccccc2F)CC1` was 24.1% (inactive); that for `COCC(C)n1c(SCC(=O)NC2CCCCC2C)nc2ccccc2c1=O` (stereo not drawn) was 6.09% (inactive).
The value for `Cc1cc([N+](=O)[O-])c(NC2CCCCC2)c([N+](=O)[O-])c1` was -26.8% (inactive); that for `COc1ccc(NC2CC(=O)N(C)C2=O)cc1` (stereo not drawn) was 20.5% (inactive); that for `Cc1cc(-c2nnc(SCC(=O)Nc3ccc(S(N)(=O)=O)cc3)n2N)n[nH]1` was 9.63% (inactive).
The value for `O=C(OC1CCCCC1=O)c1cccc(S(=O)(=O)NCc2ccccc2)c1` (stereo not drawn) was 12.8% (inactive).
For `Cc1nn(C(=O)c2ccoc2C)c(N)c1-c1ccccc1`, the inhibition is 4.6% (inactive).
With `CCOc1cccc(=O)c2c(C)n(CC3CCCO3)c(C)c12` (stereo not drawn), the inhibition was -12.3% (inactive).
On to `COc1cccc(NC(=S)C(C#N)=C2N(C)c3ccccc3N2C)c1`, for which the inhibition is 79.1% (active).
For the compound `O=C1c2cccc3c([N+](=O)[O-])ccc(c23)C(=O)N1CC1CCCO1` (stereo not drawn), the inhibition is 87.2% (active).
On to `O=C(Nc1ccccc1N1CCOCC1)c1ccncc1`, for which the inhibition is 4.16% (inactive).
As for `CCc1c(C)nc(N)n2c(SCC(=O)NC3CCCCC3)nnc12`, the inhibition was -4.43% (inactive).
As for `O=C1c2ccccc2-c2ncnc3c(N4CCOCC4)cc(N4CCOCC4)c1c23`, the inhibition was 54% (active).
As for `CCCCn1c(N)c(N(CCC(C)C)C(=O)COC(=O)c2ccc(CC)cc2)c(=O)[nH]c1=O`, the figure is -14.7% (inactive).
Consider `C/C(CC(=O)Nc1cccc(C(F)(F)F)c1)=N\NC(=O)C(=O)NCC(C)C`, for which the inhibition was -3.29% (inactive).
In the case of `COc1ccc(Cl)cc1C(=O)OCC(=O)NCc1cccs1`, the inhibition was -4.93% (inactive).
Regarding `Cn1c(SCC(=O)N2CCCCC2)nc2c(c1=O)SCC2`, the inhibition was -10.6% (inactive).
On to `CN(C)/C(=N\OC(=O)c1ccccc1)c1nonc1N`, for which the inhibition is 28.8% (inactive).
In the case of `Cc1ccc(-n2cc3ccc([N+](=O)[O-])cc3n2)cc1`, the inhibition is -2.01% (inactive).
On to `CN(c1ccc(C(=O)NCCC2=CCCCC2)cc1)S(C)(=O)=O`, for which the inhibition is 3.31% (inactive).
For the compound `Cc1ccc(C)c(S(=O)(=O)N2CC(=O)Nc3ccccc32)c1`, the inhibition is -4.23% (inactive).
In the case of `Cc1ccccc1N1CCN(C2CCCN(C(=O)c3ocnc3C)C2)CC1` (stereo not drawn), the inhibition was 1% (inactive).
Take `COC(=O)C1=CO[C@@H](O[C@@H]2O[C@H](CO)[C@@H](O)[C@H](O)[C@H]2O)C2C1C[C@H](O)[C@@H]2C` (stereo partly drawn): the inhibition was 1.31% (inactive).
The value for `COc1ccc2[nH]c(=O)c(CN(Cc3cccnc3)S(=O)(=O)c3ccccc3F)cc2c1` was -7.64% (inactive); that for `O=C(NCC(F)(F)F)c1ccc(S(=O)(=O)NCCc2ccc3c(c2)OCCO3)cc1` was 2.25% (inactive).
Take `CC(C)[C@H](NC(=O)N1CCn2c1nc1ccccc12)C(=O)NCCc1ccccc1`: the inhibition was 2.7% (inactive).
Turning to `Cc1ccnc(N2CCCC(C(=O)NC3CC3)C2)n1` (stereo not drawn), the inhibition is 50.4% (active).
In the case of `COCc1[nH]nc2c1C(C1C=CCCC1)C(C#N)=C(N)O2` (stereo not drawn), the inhibition is -8.71% (inactive).
On to `COc1cc(OC)cc(-c2c(C#Cc3ccsc3)c3cc(-c4ccc(SC)cc4)ccc3n2C)c1`, for which the inhibition was 1.84% (inactive).
As for `COc1ccc(S(=O)(=O)N2CCc3ccccc32)cc1C(=O)Nc1cc(S(C)(=O)=O)ccc1Cl`, the figure is 2.64% (inactive); as for `O=C1N=C(N2CCc3ccccc3C2)S/C1=C\c1ccc(O)cc1`, 16.8% (inactive); as for `Cc1cccc(N2CCN(C(C)C(=O)N3CCc4ccccc43)CC2)c1C` (stereo not drawn), -7.95% (inactive).
On to `Cc1c(C(=O)OCC(=O)N(CCC#N)c2ccccc2)oc2c1ccc1ccccc12`, for which the inhibition was -18.4% (inactive).
In the case of `Cc1nn(-c2ccccc2)c(C)c1/C=C/C(=O)OC(C)C(N)=O` (stereo not drawn), the inhibition was 23.7% (inactive).
For `CCOC(=O)C(CC)/C(C)=N\NC(=O)c1cccc(C)c1` (stereo not drawn), the inhibition is 89% (active).
For `CN1CN(C)c2ccc([N+](=O)[O-])c3cccc1c23`, the inhibition was 4.39% (inactive).
On to `N#C/C(=C(/O)Cc1cccc2ccccc12)c1nc2ccccc2s1`, for which the inhibition is 60.4% (active).
With `Cc1nonc1C1CCCN1Cc1nc(-c2ccc(F)cc2F)oc1C` (stereo not drawn), the inhibition was 17.3% (inactive).
Consider `CCNC(=O)COC(=O)CCNC(=O)c1cccc(C)c1`, for which the inhibition was 3.93% (inactive).
`Cc1cc(OCCCC(=O)Nc2cc(S(=O)(=O)N3CCOCC3)ccc2N2CCOCC2)ccc1Cl`: the inhibition was 62.5% (active).
Take `CCOC(=O)N1CCN(C(=O)Cn2cnc3ccccc3c2=O)CC1`: the inhibition was 72.2% (active).
In the case of `CCN(CC(=O)Nc1cc(Cl)ccc1C)C(=O)CN1C(=O)NC2(CCCC2)C1=O`, the inhibition is -3.2% (inactive).
The value for `COC(=O)c1ccc(/C=C2/C(=O)Oc3ccccc32)cc1` was 1.02% (inactive); that for `C=CCNC(=S)N/N=C/c1ccc(OCc2ccccc2)cc1` was 95.3% (active); that for `CC(C)OP(=O)(OC(C)C)C(Nc1ccccc1)c1cccc([N+](=O)[O-])c1` (stereo not drawn) was -23.4% (inactive).
As for `CCS(=O)(=O)C1=NSC2=NC(=O)/C(=C\c3cc(C)n(-c4cccc(OC)c4)c3C)C(=N)N21`, the inhibition is 81.8% (active).
As for `Cc1cc(NC(=O)CN2C(=O)NC(CCc3ccccc3)C2=O)no1` (stereo not drawn), the figure is 5.91% (inactive).
As for `Cc1ccc(C(=O)Nc2ncccc2C)cc1S(=O)(=O)N1CCOCC1`, the inhibition is -0.48% (inactive).
The value for `CN(CCOc1ccc(CC2SC(=O)NC2=O)cc1)c1ccccn1` (stereo not drawn) was 66.6% (active) and 12.6% (inactive); that for `O=C(N/N=C/c1cccc2cccnc12)[C@H]1C[C@@H]1c1ccccc1` was -18.3% (inactive); that for `O=C(Nc1cccn(Cc2c(Cl)cccc2Cl)c1=O)c1ccc(Cl)cc1` was -7% (inactive).

As a reminder, the inhibition is the drop in the measured response relative to a control, in per cent.
